The supplement of paper PMC11001985

compound: C#CCNC(=O)CCSSCCC(=O)NCCc1ccc(C=O)c(C=O)c1; assay: lysine labeling ratio R10:1 (500 µM / 50 µM probe), SILAC-ABPP in living cells; higher = lower intrinsic lysine reactivity toward the probe, active = 2 or less; details: HeLa; probe concentrations 500 vs 50 µM
Procedure, shortened: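 R, given per lysine, is the filtered median high-probe/low-probe MS1 peptide ratio, with the median then taken across forward and reverse replicates. Cells were living SILAC light and heavy HeLa cells in PBS at room temperature, labelled with 50 µM or 500 µM of an alkyne-tagged, disulfide-linked lysine probe. The ceiling applied is 20.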

Chain of UniProt P05787 (P05787 whole entry): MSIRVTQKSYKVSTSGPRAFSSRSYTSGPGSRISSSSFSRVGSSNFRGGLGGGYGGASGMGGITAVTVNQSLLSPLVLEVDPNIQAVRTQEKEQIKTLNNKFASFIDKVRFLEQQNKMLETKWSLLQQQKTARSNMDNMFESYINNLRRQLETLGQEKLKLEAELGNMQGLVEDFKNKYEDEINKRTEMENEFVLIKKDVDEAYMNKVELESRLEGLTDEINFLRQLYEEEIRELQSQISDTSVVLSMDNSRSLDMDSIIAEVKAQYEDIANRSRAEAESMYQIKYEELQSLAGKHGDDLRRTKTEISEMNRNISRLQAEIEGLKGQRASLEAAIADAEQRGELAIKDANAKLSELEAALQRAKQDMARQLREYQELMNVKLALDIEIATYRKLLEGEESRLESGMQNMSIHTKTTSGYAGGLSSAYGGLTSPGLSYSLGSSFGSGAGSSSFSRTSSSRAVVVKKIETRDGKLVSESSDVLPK
Chain of UniProt P17813 (P17813 whole entry): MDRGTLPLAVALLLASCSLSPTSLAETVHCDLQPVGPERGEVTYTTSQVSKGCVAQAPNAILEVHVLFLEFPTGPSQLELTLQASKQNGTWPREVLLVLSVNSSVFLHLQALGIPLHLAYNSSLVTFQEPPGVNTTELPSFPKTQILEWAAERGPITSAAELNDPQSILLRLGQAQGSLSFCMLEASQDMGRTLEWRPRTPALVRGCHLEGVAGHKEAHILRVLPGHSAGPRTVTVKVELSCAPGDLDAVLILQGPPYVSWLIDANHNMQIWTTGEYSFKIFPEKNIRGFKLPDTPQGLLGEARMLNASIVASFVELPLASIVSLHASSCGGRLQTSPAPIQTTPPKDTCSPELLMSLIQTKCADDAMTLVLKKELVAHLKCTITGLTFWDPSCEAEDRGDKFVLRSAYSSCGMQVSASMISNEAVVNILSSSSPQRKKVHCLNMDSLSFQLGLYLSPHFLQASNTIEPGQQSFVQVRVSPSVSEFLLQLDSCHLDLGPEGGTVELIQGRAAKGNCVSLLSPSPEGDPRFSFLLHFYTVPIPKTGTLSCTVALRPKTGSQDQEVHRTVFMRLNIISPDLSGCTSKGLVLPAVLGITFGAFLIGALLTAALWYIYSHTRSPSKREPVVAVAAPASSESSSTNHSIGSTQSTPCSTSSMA
Chain of UniProt P11047 (P11047 whole entry): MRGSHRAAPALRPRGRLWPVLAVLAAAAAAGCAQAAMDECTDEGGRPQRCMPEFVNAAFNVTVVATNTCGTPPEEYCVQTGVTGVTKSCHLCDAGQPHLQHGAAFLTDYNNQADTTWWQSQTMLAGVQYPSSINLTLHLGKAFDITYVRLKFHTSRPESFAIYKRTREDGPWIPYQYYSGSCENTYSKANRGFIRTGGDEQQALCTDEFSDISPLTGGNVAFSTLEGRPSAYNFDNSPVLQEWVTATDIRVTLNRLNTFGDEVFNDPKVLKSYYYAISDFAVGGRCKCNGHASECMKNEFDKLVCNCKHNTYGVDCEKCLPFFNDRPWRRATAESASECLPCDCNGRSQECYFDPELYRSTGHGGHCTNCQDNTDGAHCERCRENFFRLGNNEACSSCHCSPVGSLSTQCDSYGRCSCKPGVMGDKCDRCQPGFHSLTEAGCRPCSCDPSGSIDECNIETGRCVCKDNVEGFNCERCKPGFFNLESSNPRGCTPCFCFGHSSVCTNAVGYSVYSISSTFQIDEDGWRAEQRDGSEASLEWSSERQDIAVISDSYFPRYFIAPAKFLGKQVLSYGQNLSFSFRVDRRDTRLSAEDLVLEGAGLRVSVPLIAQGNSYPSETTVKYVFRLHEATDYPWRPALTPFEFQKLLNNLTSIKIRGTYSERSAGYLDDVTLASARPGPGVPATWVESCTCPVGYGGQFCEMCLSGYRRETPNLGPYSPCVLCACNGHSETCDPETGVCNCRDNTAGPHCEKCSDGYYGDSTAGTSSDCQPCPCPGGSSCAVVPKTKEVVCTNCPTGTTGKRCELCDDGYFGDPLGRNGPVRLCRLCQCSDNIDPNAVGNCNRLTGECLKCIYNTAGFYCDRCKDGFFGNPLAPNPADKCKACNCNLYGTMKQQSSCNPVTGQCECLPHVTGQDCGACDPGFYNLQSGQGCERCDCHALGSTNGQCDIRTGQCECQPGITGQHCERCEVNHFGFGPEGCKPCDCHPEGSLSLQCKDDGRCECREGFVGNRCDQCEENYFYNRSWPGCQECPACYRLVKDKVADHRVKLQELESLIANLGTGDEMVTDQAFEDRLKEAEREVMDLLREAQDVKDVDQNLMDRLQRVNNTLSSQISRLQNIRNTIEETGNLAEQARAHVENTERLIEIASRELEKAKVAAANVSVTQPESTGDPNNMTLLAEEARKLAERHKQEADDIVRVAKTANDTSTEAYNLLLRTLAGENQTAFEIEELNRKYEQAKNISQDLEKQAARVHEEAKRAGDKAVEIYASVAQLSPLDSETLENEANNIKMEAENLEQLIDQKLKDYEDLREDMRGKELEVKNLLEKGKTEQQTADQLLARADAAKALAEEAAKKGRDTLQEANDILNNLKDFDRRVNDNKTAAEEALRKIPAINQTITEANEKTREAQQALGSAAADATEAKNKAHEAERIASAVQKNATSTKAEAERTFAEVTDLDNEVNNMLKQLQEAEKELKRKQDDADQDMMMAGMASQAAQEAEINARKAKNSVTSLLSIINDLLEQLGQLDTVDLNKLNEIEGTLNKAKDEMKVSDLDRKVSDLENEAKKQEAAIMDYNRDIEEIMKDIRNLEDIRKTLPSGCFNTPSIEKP
Chain of UniProt P26006 (P26006 whole entry): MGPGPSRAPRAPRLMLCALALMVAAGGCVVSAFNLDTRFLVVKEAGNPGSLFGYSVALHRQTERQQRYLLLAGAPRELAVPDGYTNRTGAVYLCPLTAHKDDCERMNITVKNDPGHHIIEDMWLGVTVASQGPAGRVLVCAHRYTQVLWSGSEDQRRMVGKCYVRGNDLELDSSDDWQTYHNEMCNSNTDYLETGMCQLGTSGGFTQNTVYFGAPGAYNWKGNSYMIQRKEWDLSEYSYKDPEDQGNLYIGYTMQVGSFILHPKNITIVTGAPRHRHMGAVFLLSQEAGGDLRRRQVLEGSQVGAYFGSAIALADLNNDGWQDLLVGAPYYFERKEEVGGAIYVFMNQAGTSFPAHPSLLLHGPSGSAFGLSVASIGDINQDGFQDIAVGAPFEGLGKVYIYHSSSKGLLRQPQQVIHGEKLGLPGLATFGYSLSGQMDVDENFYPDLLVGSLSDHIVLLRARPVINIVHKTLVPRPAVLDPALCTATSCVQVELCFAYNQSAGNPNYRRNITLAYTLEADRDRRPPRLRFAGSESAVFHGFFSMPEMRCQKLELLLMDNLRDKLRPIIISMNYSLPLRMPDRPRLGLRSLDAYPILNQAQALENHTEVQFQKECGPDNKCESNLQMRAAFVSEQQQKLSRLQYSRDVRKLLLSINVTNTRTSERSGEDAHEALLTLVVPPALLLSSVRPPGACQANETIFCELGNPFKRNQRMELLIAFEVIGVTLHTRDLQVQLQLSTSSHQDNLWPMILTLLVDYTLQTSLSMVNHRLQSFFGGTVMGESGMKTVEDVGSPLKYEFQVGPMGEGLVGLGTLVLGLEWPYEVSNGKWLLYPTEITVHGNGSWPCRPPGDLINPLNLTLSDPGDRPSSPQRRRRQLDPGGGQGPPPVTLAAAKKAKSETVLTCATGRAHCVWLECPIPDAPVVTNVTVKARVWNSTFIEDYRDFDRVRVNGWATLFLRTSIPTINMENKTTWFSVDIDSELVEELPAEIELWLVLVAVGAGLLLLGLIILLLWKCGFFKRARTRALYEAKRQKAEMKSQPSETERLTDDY
Chain of UniProt P56199 (P56199 whole entry): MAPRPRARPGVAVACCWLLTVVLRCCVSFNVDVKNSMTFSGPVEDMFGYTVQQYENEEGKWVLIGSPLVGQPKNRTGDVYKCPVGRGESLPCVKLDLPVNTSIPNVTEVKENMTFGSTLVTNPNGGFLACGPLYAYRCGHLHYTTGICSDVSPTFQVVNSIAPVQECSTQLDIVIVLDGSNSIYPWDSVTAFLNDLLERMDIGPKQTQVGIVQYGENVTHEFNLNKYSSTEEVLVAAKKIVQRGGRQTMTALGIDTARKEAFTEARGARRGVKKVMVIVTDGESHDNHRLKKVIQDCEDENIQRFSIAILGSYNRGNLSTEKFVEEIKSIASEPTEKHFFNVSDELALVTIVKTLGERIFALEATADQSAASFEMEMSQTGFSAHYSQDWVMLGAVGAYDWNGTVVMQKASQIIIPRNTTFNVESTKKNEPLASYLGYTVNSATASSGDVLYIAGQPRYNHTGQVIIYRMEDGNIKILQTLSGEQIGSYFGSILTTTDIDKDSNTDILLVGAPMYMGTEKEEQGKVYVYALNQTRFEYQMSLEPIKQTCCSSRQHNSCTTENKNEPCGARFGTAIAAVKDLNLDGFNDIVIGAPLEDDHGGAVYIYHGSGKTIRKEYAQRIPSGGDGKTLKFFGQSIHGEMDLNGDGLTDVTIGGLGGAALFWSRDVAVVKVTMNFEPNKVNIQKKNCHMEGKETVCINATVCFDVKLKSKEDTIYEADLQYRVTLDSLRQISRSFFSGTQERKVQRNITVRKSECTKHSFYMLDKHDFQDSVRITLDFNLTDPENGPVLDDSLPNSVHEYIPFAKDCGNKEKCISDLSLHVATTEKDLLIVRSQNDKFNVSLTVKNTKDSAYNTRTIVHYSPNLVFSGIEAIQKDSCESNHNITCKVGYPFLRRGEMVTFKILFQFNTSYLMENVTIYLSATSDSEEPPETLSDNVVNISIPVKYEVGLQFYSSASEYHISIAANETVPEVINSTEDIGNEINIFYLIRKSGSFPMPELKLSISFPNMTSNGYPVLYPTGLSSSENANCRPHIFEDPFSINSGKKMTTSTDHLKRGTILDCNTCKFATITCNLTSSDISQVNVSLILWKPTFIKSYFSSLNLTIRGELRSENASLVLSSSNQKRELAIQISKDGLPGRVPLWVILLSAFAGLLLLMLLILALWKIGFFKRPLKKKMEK

Lysine labeling ratio R10:1, active:
PCMT1 (lysine site: K125) (UniProt P22061) 1.38, LAMC1 (lysine site: K1566) (UniProt P11047) 0.555, KRAS (lysine site: K128) (UniProt P01116) 1.02

Lysine labeling ratio R10:1, inactive:
HSPD1 (lysine site: K130) (UniProt P10809) 4.23, RPL22 (lysine site: K80) (UniProt P35268) 2.72, ENG (lysine site: K291) (UniProt P17813) 5.59, CPNE1 (lysine site: K73) (UniProt Q99829) 2.97, CD151 (lysine site: K186) (UniProt P48509) 6.68, ITGA3 (lysine site: K100) (UniProt P26006) 2.42, UniProt P05787 (lysine site: K8) 5.03, ECE1 (lysine site: K197) (UniProt P42892) 2.89, FGB (lysine site: K422) (UniProt P02675) 2.18, ATAD3B (lysine site: K281) (UniProt Q5T9A4) 12.6, RPL14 (lysine site: K103) (UniProt P50914) 3.31, PPIB (lysine site: K181) (UniProt P23284) 3.57, GAPDH (lysine site: K117) (UniProt P04406) 3.17, ITGA1 (lysine site: K291) (UniProt P56199) 7.48
